Article PMC11006913
Changes are numbered by the printed parent chain.

Experiments:
Assay in all cases: PBM; 200 nM protein, PBS
Conditions in all cases: dsDNA, one strand shown
VENTX [1] = molecular target: T1, VENTX (Homo sapiens, UniProt O95231 78-163, R121Q)
T1 sequence: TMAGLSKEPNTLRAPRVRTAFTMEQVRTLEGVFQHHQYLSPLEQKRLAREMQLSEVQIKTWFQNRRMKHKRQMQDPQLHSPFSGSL

VENTX [2] = molecular target: T2, VENTX (Homo sapiens, UniProt O95231 78-163)
T2 sequence: T1 sequence with Q44R

VENTX [3] = molecular target: T3, VENTX (Homo sapiens, UniProt O95231 78-163, Y115F)
T3 sequence: T1 sequence with Y38F, Q44R

ALX3 [4] = molecular target: ALX3 (Homo sapiens, UniProt O95076 139-225, N203Q)
ALX3 [5] = molecular target: ALX3 (Homo sapiens, UniProt O95076 139-225)
ALX3 [6] = molecular target: ALX3 (Homo sapiens, UniProt O95076 139-225, L168Q)
ALX3 [7] = molecular target: ALX3 (Homo sapiens, UniProt O95076 139-225, L168V)
ALX3 [8] = molecular target: ALX3 (Homo sapiens, UniProt O95076 139-225, N203S)
NKX2-6 = molecular target: T4, NKX2-6 (Homo sapiens, UniProt A6NCS4 118-204, R150C)
T4 sequence: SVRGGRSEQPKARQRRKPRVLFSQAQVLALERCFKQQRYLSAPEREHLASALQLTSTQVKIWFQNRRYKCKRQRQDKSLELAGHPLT

HOXB6 [9] = molecular target: HOXB6 (Homo sapiens, UniProt P17509 132-218, K202E)
HOXB6 [10] = molecular target: HOXB6 (Homo sapiens, UniProt P17509 132-218)
HOXA2 [11] = molecular target: HOXA2 (Homo sapiens, UniProt O43364 129-215, R185T)
HOXA2 [12] = molecular target: HOXA2 (Homo sapiens, UniProt O43364 129-215, R185K)
HOXA2 [13] = molecular target: HOXA2 (Homo sapiens, UniProt O43364 129-215, Y150S)
HOXA2 [14] = molecular target: HOXA2 (Homo sapiens, UniProt O43364 129-215)
HOXD13 [15] = molecular target: HOXD13 (Homo sapiens, UniProt P35453 263-343, T313R)
HOXD13 [16] = molecular target: HOXD13 (Homo sapiens, UniProt P35453 263-343)
HOXD13 [17] = molecular target: HOXD13 (Homo sapiens, UniProt P35453 263-343, T313A)
HOXA4 = HOXA4 (Homo sapiens, UniProt Q00056 201-287, R217L)
Chain of HOXA4 (Q00056 201-287 R217L): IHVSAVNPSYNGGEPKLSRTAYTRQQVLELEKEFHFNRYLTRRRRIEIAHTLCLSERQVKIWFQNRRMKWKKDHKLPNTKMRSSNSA

Chain of HOXA2 (Homo sapiens, UniProt O43364 129-215, R185K) (O43364 129-215 R185K): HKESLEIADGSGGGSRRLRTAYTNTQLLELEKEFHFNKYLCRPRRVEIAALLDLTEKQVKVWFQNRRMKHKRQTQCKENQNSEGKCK
Chain of HOXA2 (Homo sapiens, UniProt O43364 129-215) (O43364 129-215): as the sequence (O43364 129-215 R185K) above, with K57R counted along it
Chain of HOXA2 (Homo sapiens, UniProt O43364 129-215, R185T) (O43364 129-215 R185T): as the sequence (O43364 129-215 R185K) above, with K57T counted along it
Chain of HOXA2 (Homo sapiens, UniProt O43364 129-215, Y150S) (O43364 129-215 Y150S): as the sequence (O43364 129-215 R185K) above, with Y22S, K57R counted along it
Chain of ALX3 (Homo sapiens, UniProt O95076 139-225, N203Q) (O95076 139-225 N203Q): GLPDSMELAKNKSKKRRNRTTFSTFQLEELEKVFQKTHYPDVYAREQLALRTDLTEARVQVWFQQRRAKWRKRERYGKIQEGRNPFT
Chain of ALX3 (Homo sapiens, UniProt O95076 139-225, N203S) (O95076 139-225 N203S): as the sequence (O95076 139-225 N203Q) above, with Q65S counted along it
Chain of ALX3 (Homo sapiens, UniProt O95076 139-225, L168V) (O95076 139-225 L168V): as the sequence (O95076 139-225 N203Q) above, with L30V, Q65N counted along it
Chain of ALX3 (Homo sapiens, UniProt O95076 139-225) (O95076 139-225): as the sequence (O95076 139-225 N203Q) above, with Q65N counted along it
Chain of ALX3 (Homo sapiens, UniProt O95076 139-225, L168Q) (O95076 139-225 L168Q): as the sequence (O95076 139-225 N203Q) above, with L30Q, Q65N counted along it
Chain of HOXB6 (Homo sapiens, UniProt P17509 132-218, K202E) (P17509 132-218 K202E): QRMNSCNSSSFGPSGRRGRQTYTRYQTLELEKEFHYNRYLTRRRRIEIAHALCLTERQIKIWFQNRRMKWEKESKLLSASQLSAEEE
Chain of HOXD13 (Homo sapiens, UniProt P35453 263-343) (P35453 263-343): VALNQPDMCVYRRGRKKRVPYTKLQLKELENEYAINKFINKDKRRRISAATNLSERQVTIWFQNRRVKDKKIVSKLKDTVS
Chain of HOXD13 (Homo sapiens, UniProt P35453 263-343, T313A) (P35453 263-343 T313A): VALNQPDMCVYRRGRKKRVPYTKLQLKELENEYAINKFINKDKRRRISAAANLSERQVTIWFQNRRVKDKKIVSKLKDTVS
Chain of HOXB6 (Homo sapiens, UniProt P17509 132-218) (P17509 132-218): as the sequence (P17509 132-218 K202E) above, with E71K counted along it
Chain of HOXD13 (Homo sapiens, UniProt P35453 263-343, T313R) (P35453 263-343 T313R): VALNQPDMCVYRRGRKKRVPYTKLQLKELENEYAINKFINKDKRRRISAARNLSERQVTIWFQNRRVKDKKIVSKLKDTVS

CTCGGACC
binding signal (VENTX [1]): 8.07 upbm affinity estimate (log intensity, higher = more binding, comparable within an allelic series)
binding signal (VENTX [2]): 8.13 upbm affinity estimate (log intensity, higher = more binding, comparable within an allelic series)
binding signal (VENTX [3]): 8.15 upbm affinity estimate (log intensity, higher = more binding, comparable within an allelic series)

ACCGATTA
binding signal (VENTX [1]): 11.5 upbm affinity estimate (log intensity, higher = more binding, comparable within an allelic series)
binding signal (VENTX [2]): 12.9 upbm affinity estimate (log intensity, higher = more binding, comparable within an allelic series)
binding signal (VENTX [3]): 11.5 upbm affinity estimate (log intensity, higher = more binding, comparable within an allelic series)

ATCGATAA
binding signal (VENTX [1]): 10.3 upbm affinity estimate (log intensity, higher = more binding, comparable within an allelic series)
binding signal (VENTX [2]): 11 upbm affinity estimate (log intensity, higher = more binding, comparable within an allelic series)
binding signal (VENTX [3]): 10.2 upbm affinity estimate (log intensity, higher = more binding, comparable within an allelic series)

ATTAGTGG
binding signal (VENTX [1]): 11.7 upbm affinity estimate (log intensity, higher = more binding, comparable within an allelic series)
binding signal (VENTX [2]): 12.3 upbm affinity estimate (log intensity, higher = more binding, comparable within an allelic series)
binding signal (VENTX [3]): 11.4 upbm affinity estimate (log intensity, higher = more binding, comparable within an allelic series)

CACTGCGC
binding signal (VENTX [1]): 8.04 upbm affinity estimate (log intensity, higher = more binding, comparable within an allelic series)
binding signal (VENTX [2]): 8.14 upbm affinity estimate (log intensity, higher = more binding, comparable within an allelic series)
binding signal (VENTX [3]): 8.18 upbm affinity estimate (log intensity, higher = more binding, comparable within an allelic series)

GTTATTCA
binding signal (VENTX [1]): 9.35 upbm affinity estimate (log intensity, higher = more binding, comparable within an allelic series)
binding signal (VENTX [2]): 9.76 upbm affinity estimate (log intensity, higher = more binding, comparable within an allelic series)
binding signal (VENTX [3]): 9.4 upbm affinity estimate (log intensity, higher = more binding, comparable within an allelic series)

CGATTAGC
binding signal (VENTX [1]): 11.7 upbm affinity estimate (log intensity, higher = more binding, comparable within an allelic series)
binding signal (VENTX [2]): 12.8 upbm affinity estimate (log intensity, higher = more binding, comparable within an allelic series)
binding signal (VENTX [3]): 11.6 upbm affinity estimate (log intensity, higher = more binding, comparable within an allelic series)

ATTATGTC
binding signal (VENTX [1]): 10.5 upbm affinity estimate (log intensity, higher = more binding, comparable within an allelic series)
binding signal (VENTX [2]): 11 upbm affinity estimate (log intensity, higher = more binding, comparable within an allelic series)
binding signal (VENTX [3]): 10.4 upbm affinity estimate (log intensity, higher = more binding, comparable within an allelic series)

GTCTCCAC
binding signal (VENTX [1]): 8.1 upbm affinity estimate (log intensity, higher = more binding, comparable within an allelic series)
binding signal (VENTX [2]): 8.02 upbm affinity estimate (log intensity, higher = more binding, comparable within an allelic series)
binding signal (VENTX [3]): 8.1 upbm affinity estimate (log intensity, higher = more binding, comparable within an allelic series)

AAATTGAT
binding signal (VENTX [1]): 10.3 upbm affinity estimate (log intensity, higher = more binding, comparable within an allelic series)
binding signal (VENTX [2]): 10.7 upbm affinity estimate (log intensity, higher = more binding, comparable within an allelic series)
binding signal (VENTX [3]): 9.99 upbm affinity estimate (log intensity, higher = more binding, comparable within an allelic series)

CGATTAAC
binding signal (VENTX [1]): 11.4 upbm affinity estimate (log intensity, higher = more binding, comparable within an allelic series)
binding signal (VENTX [2]): 12.4 upbm affinity estimate (log intensity, higher = more binding, comparable within an allelic series)
binding signal (VENTX [3]): 11.3 upbm affinity estimate (log intensity, higher = more binding, comparable within an allelic series)

CGCATGCG
binding signal (VENTX [1]): 8.34 upbm affinity estimate (log intensity, higher = more binding, comparable within an allelic series)
binding signal (VENTX [2]): 8.73 upbm affinity estimate (log intensity, higher = more binding, comparable within an allelic series)
binding signal (VENTX [3]): 8.4 upbm affinity estimate (log intensity, higher = more binding, comparable within an allelic series)

CAGGGGGG
binding signal (VENTX [1]): 8.13 upbm affinity estimate (log intensity, higher = more binding, comparable within an allelic series)
binding signal (VENTX [2]): 8.11 upbm affinity estimate (log intensity, higher = more binding, comparable within an allelic series)
binding signal (VENTX [3]): 8.09 upbm affinity estimate (log intensity, higher = more binding, comparable within an allelic series)
binding signal (ALX3 [4]): 7.62 upbm affinity estimate (log intensity, higher = more binding, comparable within an allelic series)
binding signal (ALX3 [5]): 7.33 upbm affinity estimate (log intensity, higher = more binding, comparable within an allelic series)
binding signal (ALX3 [6]): 7.58 upbm affinity estimate (log intensity, higher = more binding, comparable within an allelic series)
binding signal (ALX3 [7]): 7.5 upbm affinity estimate (log intensity, higher = more binding, comparable within an allelic series)
binding signal (ALX3 [8]): 7.6 upbm affinity estimate (log intensity, higher = more binding, comparable within an allelic series)

CCCGACCG
binding signal (VENTX [1]): 8.21 upbm affinity estimate (log intensity, higher = more binding, comparable within an allelic series)
binding signal (VENTX [2]): 8.16 upbm affinity estimate (log intensity, higher = more binding, comparable within an allelic series)
binding signal (VENTX [3]): 8.1 upbm affinity estimate (log intensity, higher = more binding, comparable within an allelic series)
binding signal (NKX2-6): 9.21 upbm affinity estimate (log intensity, higher = more binding, comparable within an allelic series)
binding signal (ALX3 [4]): 7.73 upbm affinity estimate (log intensity, higher = more binding, comparable within an allelic series)
binding signal (ALX3 [5]): 7.81 upbm affinity estimate (log intensity, higher = more binding, comparable within an allelic series)
binding signal (ALX3 [6]): 7.73 upbm affinity estimate (log intensity, higher = more binding, comparable within an allelic series)
binding signal (ALX3 [7]): 7.72 upbm affinity estimate (log intensity, higher = more binding, comparable within an allelic series)
binding signal (ALX3 [8]): 7.76 upbm affinity estimate (log intensity, higher = more binding, comparable within an allelic series)

CCACGCGC
binding signal (VENTX [1]): 8.13 upbm affinity estimate (log intensity, higher = more binding, comparable within an allelic series)
binding signal (VENTX [2]): 8.26 upbm affinity estimate (log intensity, higher = more binding, comparable within an allelic series)
binding signal (VENTX [3]): 8.14 upbm affinity estimate (log intensity, higher = more binding, comparable within an allelic series)
binding signal (HOXB6 [9]): 9.05 upbm affinity estimate (log intensity, higher = more binding, comparable within an allelic series)
binding signal (HOXB6 [10]): 8.96 upbm affinity estimate (log intensity, higher = more binding, comparable within an allelic series)

GCGGCCCC
binding signal (VENTX [1]): 8.15 upbm affinity estimate (log intensity, higher = more binding, comparable within an allelic series)
binding signal (VENTX [2]): 8.27 upbm affinity estimate (log intensity, higher = more binding, comparable within an allelic series)
binding signal (VENTX [3]): 8.25 upbm affinity estimate (log intensity, higher = more binding, comparable within an allelic series)
binding signal (HOXA2 [11]): 6.96 upbm affinity estimate (log intensity, higher = more binding, comparable within an allelic series)
binding signal (HOXA2 [12]): 9.93 upbm affinity estimate (log intensity, higher = more binding, comparable within an allelic series)
binding signal (HOXA2 [13]): 10.3 upbm affinity estimate (log intensity, higher = more binding, comparable within an allelic series)
binding signal (HOXA2 [14]): 7.15 upbm affinity estimate (log intensity, higher = more binding, comparable within an allelic series)

CACTAATG
binding signal (VENTX [1]): 11.7 upbm affinity estimate (log intensity, higher = more binding, comparable within an allelic series)
binding signal (VENTX [2]): 12.3 upbm affinity estimate (log intensity, higher = more binding, comparable within an allelic series)
binding signal (VENTX [3]): 11.6 upbm affinity estimate (log intensity, higher = more binding, comparable within an allelic series)
binding signal (HOXA2 [11]): 12.1 upbm affinity estimate (log intensity, higher = more binding, comparable within an allelic series)
binding signal (HOXA2 [12]): 13.2 upbm affinity estimate (log intensity, higher = more binding, comparable within an allelic series)
binding signal (HOXA2 [13]): 10.9 upbm affinity estimate (log intensity, higher = more binding, comparable within an allelic series)
binding signal (HOXA2 [14]): 12.1 upbm affinity estimate (log intensity, higher = more binding, comparable within an allelic series)

AGCCCGGA
binding signal (VENTX [1]): 8.11 upbm affinity estimate (log intensity, higher = more binding, comparable within an allelic series)
binding signal (VENTX [2]): 7.92 upbm affinity estimate (log intensity, higher = more binding, comparable within an allelic series)
binding signal (VENTX [3]): 8.12 upbm affinity estimate (log intensity, higher = more binding, comparable within an allelic series)

CGCCCGGA
binding signal (VENTX [1]): 7.98 upbm affinity estimate (log intensity, higher = more binding, comparable within an allelic series)
binding signal (VENTX [2]): 7.85 upbm affinity estimate (log intensity, higher = more binding, comparable within an allelic series)
binding signal (VENTX [3]): 8.06 upbm affinity estimate (log intensity, higher = more binding, comparable within an allelic series)
binding signal (HOXD13 [15]): 9.55 upbm affinity estimate (log intensity, higher = more binding, comparable within an allelic series)
binding signal (HOXD13 [16]): 9.51 upbm affinity estimate (log intensity, higher = more binding, comparable within an allelic series)
binding signal (HOXD13 [17]): 9.62 upbm affinity estimate (log intensity, higher = more binding, comparable within an allelic series)

CATTAGCG
binding signal (VENTX [1]): 11.8 upbm affinity estimate (log intensity, higher = more binding, comparable within an allelic series)
binding signal (VENTX [2]): 12.7 upbm affinity estimate (log intensity, higher = more binding, comparable within an allelic series)
binding signal (VENTX [3]): 11.6 upbm affinity estimate (log intensity, higher = more binding, comparable within an allelic series)
binding signal (HOXA2 [11]): 12.3 upbm affinity estimate (log intensity, higher = more binding, comparable within an allelic series)
binding signal (HOXA4): 11.4 upbm affinity estimate (log intensity, higher = more binding, comparable within an allelic series)
binding signal (HOXA2 [12]): 13.1 upbm affinity estimate (log intensity, higher = more binding, comparable within an allelic series)
binding signal (HOXA2 [13]): 10.7 upbm affinity estimate (log intensity, higher = more binding, comparable within an allelic series)
binding signal (HOXA2 [14]): 12.1 upbm affinity estimate (log intensity, higher = more binding, comparable within an allelic series)
